Experimental data: paper PMC5540273 (PLoS ONE, 2017)
Like-named read-outs stand apart in the source and are kept apart here.

Tests used:
[1] = system: ZAK; conditions: concentration: 1 μM, replicates: in singlicate; n = 1
[2] = system: ZAP70; conditions: concentration: 1 μM, replicates: in singlicate; n = 1
[3] = system: T1, p38-alpha; conditions: n = 1
T1 construct: gene MAPK14

[4] = system: T2, p38-beta; conditions: concentration: 1 μM, replicates: in singlicate; n = 1
T2 construct: gene MAPK11

[5] = system: p38-delta; conditions: concentration: 1 μM, replicates: in singlicate; n = 1
[6] = system: T3, p38-gamma; conditions: concentration: 1 μM, replicates: in singlicate; n = 1
T3 construct: gene MAPK12

[7] = concentration: 1 μM, replicates: in singlicate
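Also: KINOMEscan kinase panel screen.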

COC(=O)Nc1nc2ccc(Oc3ccc(NC(=O)Nc4cc(C(F)(F)F)ccc4F)cc3)cc2n1C.Cl [GW692089]
%Inh [1]: 87% | %Inh [2]: 0% | %Inh [3, 7]: 57% | %Inh [4]: 16% | %Inh [5]: 0% | %Inh [6]: 44%

Cl.Cl.NCC(NC(=O)c1cc(-c2ccccc2)c(-c2ccnc3[nH]ccc23)s1)c1ccccc1 (stereo not drawn) [GSK1321561]
%Inh [1]: 46% | %Inh [2]: 0% | %Inh [3, 7]: 0% | %Inh [4]: 0% | %Inh [5]: 47% | %Inh [6]: 0%

Cc1ccc(F)c(C(=O)Nc2cccc(-c3nn4ccccc4c3-c3ccnc(Nc4cccc(F)c4)n3)c2)c1F [GSK361061]
%Inh [1]: 89% | %Inh [2]: 0% | %Inh [3, 7]: 29% | %Inh [4]: 76% | %Inh [5]: 0% | %Inh [6]: 12%

O=C(Nc1n[nH]c2nc(-c3ccc(O)cc3)ccc12)C1CC1 [SB-710363]
%Inh [1]: 23% | %Inh [2]: 0% | %Inh [3, 7]: 0% | %Inh [4]: 11% | %Inh [5]: 0% | %Inh [6]: 20%

COc1cccc(C(=O)Nc2cccc(Oc3ccc4nc(NC(=O)C5CC5)cn4n3)c2)c1
%Inh [1]: 62% | %Inh [2]: 0% | %Inh [3, 7]: 15% | %Inh [4]: 16% | %Inh [5]: 32% | %Inh [6]: 39%

CN(C)Cc1ccc(-c2ccc3c(Nc4ccc(Oc5ccccn5)cc4)ccnc3c2)o1 [GW567148]
%Inh [1]: 65% | %Inh [2]: 0% | %Inh [3, 7]: 0% | %Inh [4]: 0% | %Inh [5]: 38% | %Inh [6]: 0%

CCc1ccc(-c2ccc3c(c2)-c2c(cnn2C)S(=O)(=O)N3C)cc1
%Inh [1]: 3% | %Inh [2]: 0% | %Inh [3, 7]: 9% | %Inh [4]: 4% | %Inh [5]: 23% | %Inh [6]: 14%

Cn1cc(-c2ccc3c(c2)CCN3C(=O)Cc2cccc(F)c2)c2c(N)ncnc21 [GSK2603358]
%Inh [1]: 0% | %Inh [2]: 55% | %Inh [3, 7]: 0% | %Inh [4]: 0% | %Inh [5]: 52% | %Inh [6]: 19%

O=C(Nc1cccc(-c2nn3ccccc3c2-c2ccnc(Nc3cccc(F)c3)n2)c1)c1c(F)ccc(F)c1Cl [GSK357952]
%Inh [1]: 85% | %Inh [2]: 0% | %Inh [3, 7]: 0% | %Inh [4]: 26% | %Inh [5]: 36% | %Inh [6]: 0%

COc1ccc(-c2coc3ccc(-c4nnc(SCc5ccc(OC)c(C(F)(F)F)c5)o4)cc23)cc1
%Inh [1]: 0% | %Inh [2]: 0% | %Inh [3, 7]: 0% | %Inh [4]: 6% | %Inh [5]: 6% | %Inh [6]: 16%

CCS(=O)(=O)c1ccc(OC)c(Nc2nccc(-c3c(-c4cccc(NC(=O)c5c(F)cccc5F)c4)nn4ncccc34)n2)c1 [GSK326180]
%Inh [1]: 28% | %Inh [2]: 46% | %Inh [3, 7]: 99.9% | %Inh [4]: 99.6% | %Inh [5]: 47% | %Inh [6]: 0%

COCCOCCOc1cc2ncc3c4ccc(C#N)cc4[nH]c3c2cc1OC
%Inh [1]: 33% | %Inh [2]: 0% | %Inh [3, 7]: 1% | %Inh [4]: 0% | %Inh [5]: 0% | %Inh [6]: 23%

CC(=O)Nc1nc2cnc(Nc3cc(NC(=O)c4cccc(C5(C#N)CC5)c4Cl)ccc3C)nc2s1
%Inh [1]: 17% | %Inh [2]: 0% | %Inh [3, 7]: 86% | %Inh [4]: 19% | %Inh [5]: 17% | %Inh [6]: 0%

Fc1ccc(-c2ncn(C3CCNCC3)c2-c2ccnc(Oc3ccc(-c4ccccc4)cc3)n2)cc1 [SB-245391]
%Inh [1]: 17% | %Inh [2]: 24% | %Inh ([3]; 1 µM): 96% | %Inh [4]: 60% | %Inh [5]: 0% | %Inh [6]: 26%

CC(C)c1nc(-c2cccc(NS(=O)(=O)c3c(F)cccc3F)c2F)c(-c2ccnc(Nc3ccc(N4CCOCC4)nc3)n2)s1 [GSK2008607]
%Inh [1]: 99.1% | %Inh [2]: 0% | %Inh [3, 7]: 81% | %Inh [4]: 51% | %Inh [5]: 0% | %Inh [6]: 0%

O=C(Nc1n[nH]c2cc(-c3ccoc3)ccc12)C1CC1 [SB-738481]
%Inh [1]: 15% | %Inh [2]: 0% | %Inh [3, 7]: 0% | %Inh [4]: 0% | %Inh [5]: 0% | %Inh [6]: 1%

Oc1cc(Nc2ccnc3cc(I)ccc23)ccc1F [GW552771]
%Inh [1]: 73% | %Inh [2]: 0% | %Inh [3, 7]: 4% | %Inh [4]: 0% | %Inh [5]: 27% | %Inh [6]: 0%

O=C(Nc1ccccc1F)NC1CCN(c2ccnc(Nc3ccc(F)cc3)n2)CC1 [GSK1379800]
%Inh [1]: 30% | %Inh [2]: 47% | %Inh [3, 7]: 32% | %Inh [4]: 0% | %Inh [5]: 45% | %Inh [6]: 0%

Nc1ncnc2c1nc(-c1ccccc1)n2-c1ccccc1 [SKF-97293]
%Inh [1]: 16% | %Inh [2]: 12% | %Inh [3, 7]: 12% | %Inh [4]: 4% | %Inh [5]: 0% | %Inh [6]: 26%

Cn1cc(-c2[nH]c3cc(NC(=O)[C@H](N)C4CCCCC4)cc4c3c2C=NNC4=O)cn1
%Inh [1]: 0% | %Inh [2]: 17% | %Inh [3, 7]: 0% | %Inh [4]: 0% | %Inh [5]: 0% | %Inh [6]: 7%

COc1cc(Nc2nccc(N3CCC(NC(=O)c4cc5ccccc5s4)C3)n2)cc(OC)c1OC (stereo not drawn) [GSK1379760]
%Inh [1]: 0% | %Inh [2]: 0% | %Inh [3, 7]: 3% | %Inh [4]: 2% | %Inh [5]: 15% | %Inh [6]: 26%

COc1ccc(CNC(=O)NC2CCN(c3ccnc(Nc4ccc(F)cc4)n3)CC2)cc1 [GSK1379788]
%Inh [1]: 0% | %Inh [2]: 4% | %Inh [3, 7]: 19% | %Inh [4]: 0% | %Inh [5]: 29% | %Inh [6]: 0%

CCn1c(-c2nonc2N)nc2c(C#CC(C)(C)O)nc(OC[C@H](N)c3ccccc3)cc21 [GSK943949]
%Inh [1]: 0% | %Inh [2]: 0% | %Inh [3, 7]: 0% | %Inh [4]: 0% | %Inh [5]: 0% | %Inh [6]: 34%

COc1ccc(Nc2nccc(NCCNC(=O)c3cc4ccccc4s3)n2)cc1 [GSK1379896]
%Inh [1]: 0% | %Inh [2]: 0% | %Inh [3, 7]: 13% | %Inh [4]: 0% | %Inh [5]: 11% | %Inh [6]: 5%

Cc1occc1-c1ncc(OC[C@@H](N)Cc2c[nH]c3ccccc23)cc1-c1ccc2[nH]nc(C)c2c1.O=C(O)C(F)(F)F [GSK682037]
%Inh [1]: 0% | %Inh [2]: 0% | %Inh [3, 7]: 89% | %Inh [4]: 36% | %Inh [5]: 73% | %Inh [6]: 72%

COc1cccc(NC(=O)NC2CCN(c3ccnc(Nc4cc(OC)c(OC)c(OC)c4)n3)C2)c1 (stereo not drawn) [GSK1379763]
%Inh [1]: 0% | %Inh [2]: 0% | %Inh [3, 7]: 24% | %Inh [4]: 0% | %Inh [5]: 8% | %Inh [6]: 4%

CN1CCN(Cc2cccc(-c3ccc4c(Nc5ccc(Oc6ccccc6)cc5)ccnc4c3)c2)CC1 [GW578342]
%Inh [1]: 79% | %Inh [2]: 14% | %Inh [3, 7]: 23% | %Inh [4]: 0% | %Inh [5]: 37% | %Inh [6]: 2%

CN(C)S(=O)(=O)c1cc(-c2ccc3nccc(-c4cccc(S(N)(=O)=O)c4)c3c2)cnc1N [GSK1669921]
%Inh [1]: 0% | %Inh [2]: 4% | %Inh [3, 7]: 0% | %Inh [4]: 0% | %Inh [5]: 44% | %Inh [6]: 23%

COc1cccc(C2=C(Nc3ccc(Cl)c(C(=O)O)c3)C(=O)NC2=O)c1 [SB-390769]
%Inh [1]: 0% | %Inh [2]: 5% | %Inh [3, 7]: 12% | %Inh [4]: 0% | %Inh [5]: 45% | %Inh [6]: 100%

Nc1ncc(-c2ccc3nccc(-c4ccncc4)c3c2)cc1S(=O)(=O)N1CCOCC1 [GSK1627798]
%Inh [1]: 0% | %Inh [2]: 0% | %Inh [3, 7]: 0% | %Inh [4]: 0% | %Inh [5]: 0% | %Inh [6]: 0%

c1ccc(-c2cnc3nccnn23)cc1 [AH20685]
%Inh [1]: 0% | %Inh [2]: 0% | %Inh [3, 7]: 0% | %Inh [4]: 0% | %Inh [5]: 20% | %Inh [6]: 0%

COc1cc(Nc2nccc(-c3c(-c4cccc(NC(=O)c5c(F)cccc5F)c4)nn4ncccc34)n2)cc(OC)c1OC [GSK327238]
%Inh [1]: 97.2% | %Inh [2]: 0% | %Inh [3, 7]: 99.9% | %Inh [4]: 100% | %Inh [5]: 52% | %Inh [6]: 21%

CCn1c(-c2nonc2N)nc2c(C#CC(C)(C)O)ncc(OCCCCN)c21.O=C(O)C(F)(F)F.O=C(O)C(F)(F)F [GSK507274]
%Inh [1]: 36% | %Inh [2]: 0% | %Inh [3, 7]: 0% | %Inh [4]: 0% | %Inh [5]: 27% | %Inh [6]: 0%

Cc1ccc(C(=O)Nc2ccc(Nc3ccnc4cc(-c5nccs5)ccc34)cc2O)cc1.Cl [GW494702]
%Inh [1]: 63% | %Inh [2]: 33% | %Inh [3, 7]: 0% | %Inh [4]: 0% | %Inh [5]: 21% | %Inh [6]: 19%

O=C(O)C(F)(F)F.O=C(O)C(F)(F)F.O=c1[nH]ccc2nc(N[C@@H]3CCCNC3)nc(Nc3ccc(S(=O)(=O)N4CCOCC4)cc3)c12 [GSK2177277]
%Inh [1]: 0% | %Inh [2]: 71% | %Inh [3, 7]: 0% | %Inh [4]: 0% | %Inh [5]: 57% | %Inh [6]: 40%

COc1cc(Nc2ncc3c(C)nc(-c4cc5ccccc5[nH]4)n3n2)cc(OC)c1OC [GW869516]
%Inh [1]: 0% | %Inh [2]: 0% | %Inh [3, 7]: 9% | %Inh [4]: 2% | %Inh [5]: 0% | %Inh [6]: 16%

Cl.Cl.NCC(C(=O)Nc1cc(Br)c(-c2ccnc3[nH]ccc23)s1)c1ccccc1 (stereo not drawn) [GSK1269851]
%Inh [1]: 0% | %Inh [2]: 0% | %Inh [3, 7]: 0% | %Inh [4]: 40% | %Inh [5]: 17% | %Inh [6]: 0%
